From PubChem BioAssay (NCI)
This is part of a sample that, as a whole, favours compounds with a hit. Of some 79,000 tested, about 15% had one in any assay. The source made the active and inactive calls. Rule as the data show it: active = growth inhibition above about 70%; inactive = the rest.

Experiment: NCI Yeast Anticancer Drug Screen. Data for the rad50 strain (AID 155);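 also: 0% = growth of vehicle-only cultures of the same strain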
Conditions: S. cerevisiae rad50 strain growth inhibition; at 50.0 µM; stronger effect = higher value
In short: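 Genetically altered yeast (DNA repair pathway); compound treatment; growth inhibition vs vehicle ctrl.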

Question: Which growth inhibition does the source give for COC(=O)/C=C/c1cccc[n+]1[O-] here?
Answer: 44.6% (inactive)

Question: For CN(C)CCCNc1c(C#N)[n+]([O-])c2cc(Cl)ccc2[n+]1[O-], which growth inhibition is on record?
Answer: 66.7% (inactive)

Question: With Cc1c(N=Nc2ccc(Br)cc2)c(-c2ccccc2)nn1C(N)=S as the molecule, how does the growth inhibition read?
Answer: 97.7% (active)

Question: With COc1cc2c(c(OC)c1OC)-c1ccc(O)c(=O)cc1C(N=Cc1ccccc1)CC2 (centres undefined) as the molecule, how does the growth inhibition read?
Answer: -17.9% (inactive)

Question: With CCC(C)SC1SCC2C(=O)N(C)C3(CC3C)C(=O)OCC(NC(=O)c3nc4ccccc4cc3O)C(=O)NC(C)C(=O)N(C)C1C(=O)N(C)C1(CC1C)C(=O)OCC(NC(=O)c1nc3ccccc3cc1O)C(=O)NC(C)C(=O)N2C (centres undefined) as the molecule, how does the growth inhibition read?
Answer: 89.7% (active)

Question: For O=C(N/C(=C\c1ccc2c(c1)OCO2)c1nc2ccccc2s1)c1ccccc1, which growth inhibition is on record?
Answer: 97% (active)

Question: Which growth inhibition does the source give for CCCC/C=C1/CCC(CN(C)C)C1=O (centres undefined) here?
Answer: 51.9% (inactive)

Question: For O=C(O)c1cc2c(cc1CC(Cc1ccc3c(c1)CCCC3)C(=O)O)CCCC2 (centres undefined), which growth inhibition is on record?
Answer: 86.3% (active)

Question: With CCNC(=O)COc1ccc(Cl)cc1Cl as the molecule, how does the growth inhibition read?
Answer: -17.6% (inactive)

Question: For Fc1ccc(OCCC(Cn2ccnc2)c2ccc(Cl)cc2Cl)cc1 (centres undefined), which growth inhibition is on record?
Answer: 98.7% (active)

Question: With Cc1ccc(NC(=O)/C(CC(=O)c2sc(Nc3ccc(Cl)c(Cl)c3)nc2C)=N\Nc2ccc([N+](=O)[O-])cc2[N+](=O)[O-])c(C)c1 as the molecule, how does the growth inhibition read?
Answer: 97.7% (active)

Question: With Oc1ccc(C/C=C/c2ccccc2)cc1O as the molecule, how does the growth inhibition read?
Answer: 56.8% (inactive)

Question: For CC(=O)OC1=CC2=CCC3C(CCC4(C)C(C(C)=O)CCC34)C2(C)CC1 (centres undefined), which growth inhibition is on record?
Answer: -5.65% (inactive)

Question: With CCCCNc1ccc(-c2c(N)nc(N)nc2CC)cc1[N+](=O)[O-] as the molecule, how does the growth inhibition read?
Answer: 62.4% (inactive)
